Experimental findings from PubChem BioAssay (NCI) are described below.

Assay [1] is described as follows: NCI Yeast Anticancer Drug Screen. Data for the rad50 strain (AID 155).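 Also: 0% = growth of vehicle-only cultures of the same strain.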 Conditions: S. cerevisiae rad50 strain growth inhibition, stronger effect = higher value. A digest of the protocol:
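Compounds were tested on a yeast strain with an engineered DNA damage repair alteration; the reported value is growth inhibition normalised to vehicle treatment.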

A short description of assay [2]: NCI Yeast Anticancer Drug Screen. Data for the mec2-1 strain (AID 157). The note with it: S. cerevisiae mec2-1 strain, stronger effect = higher value. In short, it runs like this: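 Readout is yeast growth inhibition, normalised to vehicle-treated controls, in the mec2-1 strain exposed to compound.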
Assay [3] in a line: NCI Yeast Anticancer Drug Screen. Data for the sgs1 mgt1 strain (AID 161).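 Also: 0% = growth of cultures given vehicle only.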 Conditions: S. cerevisiae sgs1 mgt1 strain, stronger effect = higher value. In short, it runs like this: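 Percent growth inhibition was derived by comparing compound-exposed mutant yeast with vehicle-exposed cultures. The strain carries alterations in DNA damage repair.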
A short description of assay [4]: NCI Yeast Anticancer Drug Screen. Data for the cln2 rad14 strain (AID 165).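 Also: 0% = growth equal to vehicle treated cultures.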 Conditions: S. cerevisiae cln2 rad14 strain, stronger effect = higher value. In short, it runs like this: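 Relative to vehicle controls, growth inhibition of compound-treated cln2 rad14 yeast was recorded.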
Assay [5] in a line: NCI Yeast Anticancer Drug Screen. Data for the bub3 strain (AID 167). The note with it: S. cerevisiae bub3 mutant strain, stronger effect = higher value. A digest of the protocol: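 Growth of a checkpoint-deficient yeast mutant is measured after compound exposure. Values represent inhibition relative to vehicle.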
Assay [6] in a line: NCI Yeast Anticancer Drug Screen. Data for the mlh1 rad18 strain (AID 175). Conditions: S. cerevisiae mlh1 rad18 strain growth inhibition, stronger effect = higher value. A digest of the protocol:
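Test agents were incubated with a yeast strain of defined genotype (DNA damage repair defect). Inhibition of growth was derived by comparison with vehicle-exposed cultures.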

Setting [7] is: at 5.0 µM (retest, dose inferred, filed as 0.5).
The mark [8] stands for this setting: at 50.0 µM (retest, dose inferred, filed as 5.0).

The panel holds about 79,000 compounds, 15% with a hit somewhere; the sample as a whole holds those more often. Values without a mark were called inactive. The source made the active and inactive calls. Rule as the data show it: active = growth inhibition above about 70%; inactive = the rest.

As for `COc1ccc(CNCCc2ccc(O)c(OC)c2)cc1O`, the growth inhibition in assay [1] (setting [7]) was 1%; in assay [1] (setting [8]) it was 0%; in assay [1] (at 50.0 µM), 31.4%; in assay [2] (setting [7]), 1%; in assay [2] (setting [8]) it was 3%; in assay [2] (at 50.0 µM), -2.8%. In addition, the growth inhibition in assay [3] (setting [7]) was 4%; in assay [3] (setting [8]) it was 7%; in assay [3] (at 50.0 µM), -0.55%; in assay [4] (setting [7]) it was -5%; in assay [4] (setting [8]) it was 5%; in assay [4] (at 50.0 µM), -6.35%. The growth inhibition is -3% in assay [5] (setting [7]); -3% in assay [5] (setting [8]); 8.7% in assay [5] (at 50.0 µM); -1% in assay [6] (setting [7]); 8% in assay [6] (setting [8]); -4.45% in assay [6] (at 50.0 µM).
As to `Cc1ccc(NP(=O)(Oc2ccccc2)N(CCCl)CCCl)cc1` (configuration not stated), the growth inhibition in assay [1] (setting [7]) was 11%; in assay [1] (setting [8]), 10%; in assay [1] (at 50.0 µM) it was 74% (active); in assay [2] (setting [7]) it was -8%; in assay [2] (setting [8]) it was 10%; in assay [2] (at 50.0 µM), 23.9%. The growth inhibition was 8% in assay [3] (setting [7]); 20% in assay [3] (setting [8]); 73.5% (active) in assay [3] (at 50.0 µM); 30% in assay [4] (setting [7]); 61% in assay [4] (setting [8]); 56.5% in assay [4] (at 50.0 µM). Moreover, the growth inhibition in assay [5] (setting [7]) was 14%; in assay [5] (setting [8]), 32%; in assay [5] (at 50.0 µM) it was 62%; in assay [6] (setting [7]), -10%; in assay [6] (setting [8]), -5%; in assay [6] (at 50.0 µM) it was 54.6%.
For the compound `COc1cc(C=Nc2ccc(-c3csc(COc4ccccc4)n3)cc2)ccc1N(CCCl)CCCl`, the growth inhibition in assay [1] (setting [7]) is 12%; in assay [1] (setting [8]), 88% (active); in assay [1] (at 50.0 µM) it was 89.7% (active); in assay [2] (setting [7]), 11%; in assay [2] (setting [8]) it was 92% (active); in assay [2] (at 50.0 µM), 88.1% (active). Moreover, the growth inhibition was 8% in assay [3] (setting [7]); 93% (active) in assay [3] (setting [8]); 86.2% (active) in assay [3] (at 50.0 µM); 2% in assay [4] (setting [7]); 85% (active) in assay [4] (setting [8]); 84.2% (active) in assay [4] (at 50.0 µM). The growth inhibition was 17% in assay [5] (setting [7]); 88% (active) in assay [5] (setting [8]); 86% (active) in assay [5] (at 50.0 µM); 77% (active) in assay [6] (setting [7]); 92% (active) in assay [6] (setting [8]); 90.6% (active) in assay [6] (at 50.0 µM).
Regarding `CCC[N+](CCC)(CCC)CCC.N#CN=C([SH2+])[SH2+].N#CN=C([SH2+])[SH2+].[Pt+2]`, the growth inhibition in assay [1] (setting [7]) is -1%; in assay [1] (setting [8]), 7%; in assay [1] (at 50.0 µM), 79.3% (active); in assay [2] (setting [7]) it was -4%; in assay [2] (setting [8]), 2%; in assay [2] (at 50.0 µM), 44%. Moreover, the growth inhibition in assay [3] (setting [7]) was 4%; in assay [3] (setting [8]), 39%; in assay [3] (at 50.0 µM), 89.9% (active); in assay [4] (setting [7]), -6%; in assay [4] (setting [8]), -7%; in assay [4] (at 50.0 µM) it was 14.1%. Also, the growth inhibition in assay [5] (setting [7]) is -5%; in assay [5] (setting [8]) it was -1%; in assay [5] (at 50.0 µM), 14.1%; in assay [6] (setting [7]), 20%; in assay [6] (setting [8]), 57%; in assay [6] (at 50.0 µM), 49.9%.
`COc1cccc(C(Cc2ccc(N3C(N)=NC(N)=NC3(C)C)cc2)C(=O)Nc2ccc(S(=O)(=O)F)cc2)c1` (configuration not stated): the growth inhibition was 8% in assay [1] (setting [7]); 96% (active) in assay [1] (setting [8]); 99.5% (active) in assay [1] (at 50.0 µM); -139% in assay [2] (setting [7]); 99% (active) in assay [2] (setting [8]); 99.6% (active) in assay [2] (at 50.0 µM). For the same compound, the growth inhibition in assay [3] (setting [7]) is 1%; in assay [3] (setting [8]), 99% (active); in assay [3] (at 50.0 µM), 99.8% (active); in assay [4] (setting [7]), -1%; in assay [4] (setting [8]), 92% (active); in assay [4] (at 50.0 µM), 96.7% (active). The growth inhibition in assay [5] (setting [7]) was 1%; in assay [5] (setting [8]), 98% (active); in assay [5] (at 50.0 µM) it was 95% (active); in assay [6] (setting [7]), 6%; in assay [6] (setting [8]), 99% (active); in assay [6] (at 50.0 µM), 99.4% (active).
For `Oc1cccc[c]1[Hg][Cl]`, the growth inhibition is 99% (active) in assay [1] (setting [7]); 99% (active) in assay [1] (setting [8]); 99.5% (active) in assay [1] (at 50.0 µM); 99% (active) in assay [2] (setting [7]); 100% (active) in assay [2] (setting [8]); 99.7% (active) in assay [2] (at 50.0 µM). Further, the growth inhibition in assay [3] (setting [7]) was 99% (active); in assay [3] (setting [8]), 99% (active); in assay [3] (at 50.0 µM), 99.5% (active); in assay [4] (setting [7]), 100% (active); in assay [4] (setting [8]), 99% (active); in assay [4] (at 50.0 µM) it was 98.6% (active). In addition, the growth inhibition was 99% (active) in assay [5] (setting [7]); 99% (active) in assay [5] (setting [8]); 99.5% (active) in assay [5] (at 50.0 µM); 99% (active) in assay [6] (setting [7]); 99% (active) in assay [6] (setting [8]); 99.5% (active) in assay [6] (at 50.0 µM).
For the compound `Cc1cc(C)[n+](CCOc2ccc(/C(=C(/Cl)c3ccccc3)c3ccccc3)cc2)c(C)c1`, the growth inhibition in assay [1] (setting [7]) was 99% (active); in assay [1] (setting [8]), 99% (active); in assay [1] (at 50.0 µM), 91.7% (active); in assay [2] (setting [7]), 83% (active); in assay [2] (setting [8]), 83% (active); in assay [2] (at 50.0 µM), 91.9% (active). Besides, the growth inhibition is 73% (active) in assay [3] (setting [7]); 73% (active) in assay [3] (setting [8]); 92.2% (active) in assay [3] (at 50.0 µM); 97% (active) in assay [4] (setting [7]); 97% (active) in assay [4] (setting [8]); 91.7% (active) in assay [4] (at 50.0 µM). The growth inhibition in assay [5] (setting [7]) was 67%; in assay [5] (setting [8]), 67%; in assay [5] (at 50.0 µM), 90% (active); in assay [6] (setting [7]) it was 82% (active); in assay [6] (setting [8]) it was 82% (active); in assay [6] (at 50.0 µM), 89.8% (active).
On to `CCOP(=S)(OCC)SC(O)(C(F)F)C(F)F`, for which the growth inhibition in assay [1] (setting [7]) was 5%; in assay [1] (setting [8]), 34%; in assay [1] (at 50.0 µM), 28.8%; in assay [2] (setting [7]), -3%; in assay [2] (setting [8]), 54%; in assay [2] (at 50.0 µM), 22.9%. In addition, the growth inhibition in assay [3] (setting [7]) was 3%; in assay [3] (setting [8]) it was 62%; in assay [3] (at 50.0 µM), 42%; in assay [4] (setting [7]), -3%; in assay [4] (setting [8]), 32%; in assay [4] (at 50.0 µM), 22.4%. In addition, the growth inhibition in assay [5] (setting [7]) is -2%; in assay [5] (setting [8]), 69%; in assay [5] (at 50.0 µM) it was 39.4%; in assay [6] (setting [7]) it was 0%; in assay [6] (setting [8]), 78% (active); in assay [6] (at 50.0 µM), 30.7%.
For the compound `O=C(N/N=C/c1cc(Cl)cc(Cl)c1[O-])c1ccccc1O.O=C(N/N=C/c1cc(Cl)cc(Cl)c1[O-])c1ccccc1O.[Zn+2]`, the growth inhibition is 93% (active) in assay [1] (setting [7]); 63% in assay [1] (setting [8]); 94.5% (active) in assay [1] (at 50.0 µM); 97% (active) in assay [2] (setting [7]); 64% in assay [2] (setting [8]); 91.8% (active) in assay [2] (at 50.0 µM). The growth inhibition in assay [3] (setting [7]) was 96% (active); in assay [3] (setting [8]), 72% (active); in assay [3] (at 50.0 µM) it was 93% (active); in assay [4] (setting [7]), 92% (active); in assay [4] (setting [8]), 50%; in assay [4] (at 50.0 µM), 91.8% (active). In addition, the growth inhibition in assay [5] (setting [7]) was 95% (active); in assay [5] (setting [8]), 62%; in assay [5] (at 50.0 µM), 92.7% (active); in assay [6] (setting [7]), 95% (active); in assay [6] (setting [8]), 64%; in assay [6] (at 50.0 µM), 95.1% (active).
